The record followed here is PubChem BioAssay (NCI).

Compounds without any hit were thinned out: in the full panel of roughly 79,000, 15% have a hit. Unmarked numbers belong to inactive results. Calls of active or inactive are those of the source. Rule as the data show it: active = growth inhibition above about 70%; inactive = the rest.

The nature of test [1]: NCI Yeast Anticancer Drug Screen. Data for the rad50 strain (AID 155).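 Also: 0% = growth of vehicle-only cultures of the same strain.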 The conditions noted are these: S. cerevisiae rad50 strain growth inhibition, stronger effect = higher value. The method, boiled down:
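Yeast carrying a defined DNA repair defect were exposed to test compounds, and growth was compared with vehicle-treated controls to give percent inhibition.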

Test [2] in a line: NCI Yeast Anticancer Drug Screen. Data for the mec2-1 strain (AID 157). The conditions noted are these: S. cerevisiae mec2-1 strain, stronger effect = higher value. An outline of the steps:
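Test agents were screened against the mec2-1 yeast strain, with defined DNA repair or cell cycle alteration. Growth was scored as inhibition against vehicle-only controls.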

The nature of test [3]: NCI Yeast Anticancer Drug Screen. Data for the sgs1 mgt1 strain (AID 161).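 Also: 0% = growth of cultures given vehicle only.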 The conditions noted are these: S. cerevisiae sgs1 mgt1 strain, stronger effect = higher value. An outline of the steps:
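Read-out: growth inhibition vs vehicle controls. Cells: mutant yeast strain deficient in DNA damage repair.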

A short description of test [4]: NCI Yeast Anticancer Drug Screen. Data for the cln2 rad14 strain (AID 165).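 Also: 0% = growth equal to vehicle treated cultures.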 The conditions noted are these: S. cerevisiae cln2 rad14 strain, stronger effect = higher value. An outline of the steps: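 Growth of compound-exposed yeast (cln2 rad14 genotype) measured and expressed as inhibition relative to vehicle.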
The nature of test [5]: NCI Yeast Anticancer Drug Screen. Data for the bub3 strain (AID 167). The conditions noted are these: S. cerevisiae bub3 mutant strain, stronger effect = higher value. The method, boiled down: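 Compounds were applied to a genetically altered yeast strain carrying a cell-cycle control defect. Growth inhibition was scored against vehicle-treated controls.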
The nature of test [6]: NCI Yeast Anticancer Drug Screen. Data for the mlh1 rad18 strain (AID 175). The conditions noted are these: S. cerevisiae mlh1 rad18 strain growth inhibition, stronger effect = higher value. The method, boiled down:
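In this whole-cell yeast screen, a strain with altered DNA damage repair is challenged with compound, and its growth is measured against matched vehicle-treated controls.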

Setting [7] is: at 5.0 µM (retest, dose inferred, filed as 0.5).
Setting [8] is: at 50.0 µM (retest, dose inferred, filed as 5.0).

As to `COc1ccc(NC(=O)CCC(NS(=O)(=O)c2ccc(C)cc2)C(=O)O)cc1` (stereo not given), the growth inhibition in test [1] (setting [7]) is -6%; in test [1] (setting [8]), -3%; in test [1] (at 50.0 µM), 19.4%; in test [2] (setting [7]) it was -4%; in test [2] (setting [8]), -5%; in test [2] (at 50.0 µM), 8.6%. In addition, the growth inhibition is -7% in test [3] (setting [7]); -23% in test [3] (setting [8]); 7.7% in test [3] (at 50.0 µM); -8% in test [4] (setting [7]); -17% in test [4] (setting [8]); 10.4% in test [4] (at 50.0 µM). For the same molecule, the growth inhibition in test [5] (setting [7]) was -2%; in test [5] (setting [8]), 2%; in test [5] (at 50.0 µM) it was 51.9%; in test [6] (setting [7]), -3%; in test [6] (setting [8]), -3%; in test [6] (at 50.0 µM), 19.1%.
In the case of `O.O.O=C(O)C(O)C(O)C(OC1OC(CO)C(O)C(O)C1O)C(O)CO.O=C(O)C(O)C(O)C(OC1OC(CO)C(O)C(O)C1O)C(O)CO.[NH-]C1CCCCC1[NH-].[Pt+2]` (stereo not given), the growth inhibition was -6% in test [1] (setting [7]); 39% in test [1] (setting [8]); 95.1% (active) in test [1] (at 50.0 µM); -6% in test [2] (setting [7]); 21% in test [2] (setting [8]); 99.6% (active) in test [2] (at 50.0 µM). The growth inhibition in test [3] (setting [7]) is 0%; in test [3] (setting [8]) it was 50%; in test [3] (at 50.0 µM) it was 99.7% (active); in test [4] (setting [7]), 2%; in test [4] (setting [8]), 12%; in test [4] (at 50.0 µM) it was 73.2% (active). Also, the growth inhibition is -2% in test [5] (setting [7]); -2% in test [5] (setting [8]); 99.4% (active) in test [5] (at 50.0 µM); -6% in test [6] (setting [7]); 32% in test [6] (setting [8]); 99.2% (active) in test [6] (at 50.0 µM).
As to `CC(=O)C(=Cc1ccc(C=C(C(C)=O)C(C)=O)cc1)C(C)=O`, the growth inhibition was -1% in test [1] (setting [7]); 30% in test [1] (setting [8]); 45% in test [1] (at 50.0 µM); 5% in test [2] (setting [7]); 40% in test [2] (setting [8]); 58.5% in test [2] (at 50.0 µM). Also, the growth inhibition in test [3] (setting [7]) was 11%; in test [3] (setting [8]), 61%; in test [3] (at 50.0 µM), 58.5%; in test [4] (setting [7]) it was 11%; in test [4] (setting [8]), 8%; in test [4] (at 50.0 µM), 46.4%. Besides, the growth inhibition is -5% in test [5] (setting [7]); 30% in test [5] (setting [8]); 4.7% in test [5] (at 50.0 µM); 22% in test [6] (setting [7]); 91% (active) in test [6] (setting [8]); 94.7% (active) in test [6] (at 50.0 µM).
Turning to `CC(=O)OCC(=O)[C@@]1(O)[C@H](C)C[C@H]2[C@@H]3C=C(C)C4=Cc5c(cnn5-c5ccccc5)C[C@]4(C)[C@@]3(F)[C@@H](O)C[C@@]21C`, the growth inhibition was 0% in test [1] (setting [7]); 81% (active) in test [1] (setting [8]); 82.4% (active) in test [1] (at 50.0 µM); 0% in test [2] (setting [7]); 36% in test [2] (setting [8]); 69.5% in test [2] (at 50.0 µM). The growth inhibition in test [3] (setting [7]) is 35%; in test [3] (setting [8]), 91% (active); in test [3] (at 50.0 µM) it was 83.2% (active); in test [4] (setting [7]) it was 19%; in test [4] (setting [8]), 88% (active); in test [4] (at 50.0 µM) it was 73.4% (active). Moreover, the growth inhibition is -1% in test [5] (setting [7]); 79% (active) in test [5] (setting [8]); 24.1% in test [5] (at 50.0 µM); 46% in test [6] (setting [7]); 87% (active) in test [6] (setting [8]); 87.7% (active) in test [6] (at 50.0 µM).
With `NNCc1cc(Cl)c2cccnc2c1O`, the growth inhibition is 18% in test [1] (setting [7]); 96% (active) in test [1] (setting [8]); 98.8% (active) in test [1] (at 50.0 µM); 6% in test [2] (setting [7]); 99% (active) in test [2] (setting [8]); 98.8% (active) in test [2] (at 50.0 µM). Besides, the growth inhibition was 7% in test [3] (setting [7]); 98% (active) in test [3] (setting [8]); 98.5% (active) in test [3] (at 50.0 µM); -8% in test [4] (setting [7]); 98% (active) in test [4] (setting [8]); 97.5% (active) in test [4] (at 50.0 µM). Also, the growth inhibition in test [5] (setting [7]) was -1%; in test [5] (setting [8]), 98% (active); in test [5] (at 50.0 µM) it was 99% (active); in test [6] (setting [7]) it was 9%; in test [6] (setting [8]), 98% (active); in test [6] (at 50.0 µM), 98.7% (active).
Take `Cc1ccc2c(c1)C(=O)N(CC[P+](c1ccccc1)(c1ccccc1)c1ccccc1)C2=O`: the growth inhibition in test [1] (setting [7]) is 81% (active); in test [1] (setting [8]), 89% (active); in test [1] (at 50.0 µM), 61.8%; in test [2] (setting [7]), 63%; in test [2] (setting [8]), 85% (active); in test [2] (at 50.0 µM), 63.8%. Further, the growth inhibition was 74% (active) in test [3] (setting [7]); 91% (active) in test [3] (setting [8]); 66.8% in test [3] (at 50.0 µM); 65% in test [4] (setting [7]); 79% (active) in test [4] (setting [8]); 36% in test [4] (at 50.0 µM). For the same molecule, the growth inhibition in test [5] (setting [7]) was 84% (active); in test [5] (setting [8]), 90% (active); in test [5] (at 50.0 µM) it was 66.7%; in test [6] (setting [7]), 71% (active); in test [6] (setting [8]) it was 82% (active); in test [6] (at 50.0 µM), 62.3%.
On to `Cc1c(Cl)cccc1N=NC(=O)NNc1cccc(Cl)c1C`, for which the growth inhibition in test [1] (setting [7]) is 1%; in test [1] (setting [8]) it was 96% (active); in test [1] (at 50.0 µM), 85.4% (active); in test [2] (setting [7]) it was 29%; in test [2] (setting [8]), 96% (active); in test [2] (at 50.0 µM) it was 82.1% (active). Further, the growth inhibition in test [3] (setting [7]) is -1%; in test [3] (setting [8]) it was 97% (active); in test [3] (at 50.0 µM), 74.5% (active); in test [4] (setting [7]), 29%; in test [4] (setting [8]), 97% (active); in test [4] (at 50.0 µM), 80.5% (active). Further, the growth inhibition in test [5] (setting [7]) was -12%; in test [5] (setting [8]), 97% (active); in test [5] (at 50.0 µM) it was 83.3% (active); in test [6] (setting [7]), 1%; in test [6] (setting [8]), 98% (active); in test [6] (at 50.0 µM) it was 81.5% (active).
For the molecule `O=C1C(c2ccccc2)=[N+]([O-])c2ccccc21`, the growth inhibition in test [1] (setting [7]) is 2%; in test [1] (setting [8]) it was 39%; in test [1] (at 50.0 µM) it was 87.4% (active); in test [2] (setting [7]), 1%; in test [2] (setting [8]) it was 98% (active); in test [2] (at 50.0 µM), 98% (active). Besides, the growth inhibition in test [3] (setting [7]) was -2%; in test [3] (setting [8]) it was 92% (active); in test [3] (at 50.0 µM), 98.2% (active); in test [4] (setting [7]), 0%; in test [4] (setting [8]), 12%; in test [4] (at 50.0 µM) it was 73.5% (active). Also, the growth inhibition in test [5] (setting [7]) is 29%; in test [5] (setting [8]), 80% (active); in test [5] (at 50.0 µM), 99.2% (active); in test [6] (setting [7]), 4%; in test [6] (setting [8]), 92% (active); in test [6] (at 50.0 µM), 76.3% (active).
With `CCCC(=O)Oc1ccc(-c2ccccc2Br)cc1`, the growth inhibition in test [1] (setting [7]) was 4%; in test [1] (setting [8]) it was 67%; in test [1] (at 50.0 µM), 92.5% (active); in test [2] (setting [7]) it was 3%; in test [2] (setting [8]), 34%; in test [2] (at 50.0 µM), 82.5% (active). In addition, the growth inhibition in test [3] (setting [7]) is 10%; in test [3] (setting [8]), 44%; in test [3] (at 50.0 µM) it was 93.5% (active); in test [4] (setting [7]), 4%; in test [4] (setting [8]), 50%; in test [4] (at 50.0 µM) it was 89.2% (active). In addition, the growth inhibition in test [5] (setting [7]) was 18%; in test [5] (setting [8]), 74% (active); in test [5] (at 50.0 µM) it was 92.7% (active); in test [6] (setting [7]), 2%; in test [6] (setting [8]) it was 31%; in test [6] (at 50.0 µM) it was 88.1% (active).
Turning to `O=C(Cc1ccc2c(c1)OCO2)c1ccc(O)cc1O`, the growth inhibition in test [1] (setting [7]) is 6%; in test [1] (setting [8]), 84% (active); in test [1] (at 50.0 µM), 97.4% (active); in test [2] (setting [7]) it was 1%; in test [2] (setting [8]), 93% (active); in test [2] (at 50.0 µM), 98.4% (active). In addition, the growth inhibition in test [3] (setting [7]) is 9%; in test [3] (setting [8]), 85% (active); in test [3] (at 50.0 µM), 96.7% (active); in test [4] (setting [7]), 6%; in test [4] (setting [8]) it was 84% (active); in test [4] (at 50.0 µM), 96.1% (active). For the same molecule, the growth inhibition in test [5] (setting [7]) was 10%; in test [5] (setting [8]) it was 90% (active); in test [5] (at 50.0 µM), 97.2% (active); in test [6] (setting [7]), 5%; in test [6] (setting [8]) it was 88% (active); in test [6] (at 50.0 µM), 96.5% (active).
